{"source": "the supplement of paper PMC11150407", "note": "Hit rate of the full screen: of about 2,100 compounds, about 180 (8.6%) showed an effect of 50% or more. What follows is part of a selection rich in strong results, with near analogues and random picks from the rest.", "data": [{"test_system": "MOLM1 and UCSD/AML1 (averaged)", "test": "cell viability relative to DMSO control (POC); higher = less growth inhibition", "settings": "1 µM; 72 h", "method": "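Primary viability screen in the 3q26 EVI1-high AML cell lines MOLM1 and UCSD/AML1 (1.5e3 cells/well, 384-well), compounds at 1 uM for 72 h. ATP CellTiter-Glo read-out given as percent of viable cells over DMSO control (POC), averaged over duplicates. DMSO was the negative control and 5 uM etoposide the positive control. This mapping covers the MicroSource Spectrum and Selleck anticancer libraries (drug names).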", "units": {"cell viability": "%"}, "values": [{"smiles": "CC(C)C[C@@H]1NC(=O)[C@H](CCCN)NC(=O)[C@H](C(C)C)NC(=O)[C@H](Cc2ccc(O)cc2)N[C@@H](CCC(=O)O)C(=O)N[C@@H](CC(N)=O)C(=O)[C@@H](Cc2ccccc2)NC(=O)[C@H](Cc2ccccc2)NC(=O)[C@@H]2CCCN2C(=O)[C@@H](Cc2ccccc2)NC1=O", "cell viability": 13}, {"smiles": "CC[C@H](C)[C@H](N)C1=N[C@H](C(=O)N[C@@H](CC(C)C)C(=O)N[C@H](CCC(=O)O)C(=O)N[C@H](C(=O)N[C@H]2CCCCNC(=O)[C@H](CC(N)=O)NC(=O)[C@@H](CC(=O)O)NC(=O)[C@H](Cc3cnc[nH]3)NC(=O)[C@@H](Cc3ccccc3)NC(=O)[C@H]([C@@H](C)CC)NC(=O)[C@@H](CCCN)NC2=O)[C@@H](C)CC)CS1", "cell viability": 94.8}, {"smiles": "CC1=C(CCC(=O)O)c2cc3[nH]c(cc4nc(cc5[nH]c(cc1n2)c(C)c5C(C)O)C(C)=C4C(C)O)c(C)c3CCC(=O)O", "note": "(configuration not stated)", "cell viability": 107}, {"smiles": "COc1cc(O)c2c(c1)C(=O)c1cc(C)cc(O)c1C2=O", "cell viability": 94.9}, {"smiles": "O=C(/C=C/c1ccc(O)c(O)c1)O[C@H](Cc1ccc(O)c(O)c1)C(=O)O", "cell viability": 104}, {"smiles": "Cc1ccc(-n2nc(C(C)(C)C)cc2NC(=O)Nc2ccc(OCCN3CCOCC3)c3ccccc23)cc1", "note": "[BIRB 796 (Doramapimod)]", "cell viability": 85.1}, {"smiles": "CNC(=O)c1cc(Oc2ccc(NC(=O)Nc3ccc(Cl)c(C(F)(F)F)c3)c(F)c2)ccn1", "note": "[Regorafenib (BAY 73-4506)]", "cell viability": 28.9}, {"smiles": "CNC(=O)c1cc(Oc2ccc(NC(=O)Nc3ccc(Cl)c(C(F)(F)F)c3)cc2)ccn1", "note": "[Sorafenib (Nexavar)]", "cell viability": 59.7}, {"smiles": "CNC(=O)c1cc(Oc2ccc(NC(=O)Nc3cc(C(C)(C)C)nn3-c3ccc4ncccc4c3)c(F)c2)ccn1", "note": "[DCC-2036 (Rebastinib)]", "cell viability": 24.6}, {"smiles": "Cc1cc(OC(=O)c2c(C)cc(O)cc2O)cc(O)c1C(=O)O", "cell viability": 103}, {"smiles": "Nc1ccccc1C(=O)CC(N)C(=O)O", "note": "(configuration not stated)", "cell viability": 98.1}, {"smiles": "CC(C)=CCC[C@@H](C)[C@@H]1CC[C@]2(C)C3=C(CC[C@@]12C)[C@@]1(C)CC[C@H](O)C(C)(C)[C@@H]1CC3", "cell viability": 97.6}, {"smiles": "COc1cc(OC)c2ccc(=O)oc2c1", "cell viability": 99.1}, {"smiles": "COc1cc(OC)c2c(c1Cl)O[C@@]1(C(=O)CC(=O)C[C@H]1C)C2=O", "cell viability": 102}, {"smiles": "Cc1ccc(C(=O)Nc2ccc(CN3CCN(C)CC3)c(C(F)(F)F)c2)cc1C#Cc1cnc2cccnn12", "cell viability": 4.31}, {"smiles": "CS(=O)(=O)N1CCN(Cc2cc3nc(-c4cccc5[nH]ncc45)nc(N4CCOCC4)c3s2)CC1", "note": "[Pictilisib (GDC-0941)]", "cell viability": 51.1}, {"smiles": "CC1(C)C(=O)C=C[C@]2(C)[C@H]3CC[C@@]4(C)[C@H](c5ccoc5)OC(=O)[C@H]5O[C@]54[C@]3(C)C(=O)C[C@@H]12", "cell viability": 84.7}, {"smiles": "COc1ccc2c(c1)O[C@H]1c3ccc(OC)cc3OC[C@@H]21", "cell viability": 105}, {"smiles": "Cc1cc2c(F)c(Oc3ncnn4cc(OC[C@@H](C)O)c(C)c34)ccc2[nH]1", "cell viability": 89.6}, {"smiles": "Oc1cc(O)c2c(c1)O[C@H](c1ccc(O)c(O)c1)[C@H](O)C2", "cell viability": 96.7}, {"smiles": "O=C(Nc1cccnc1)N1CCC(Cc2cccc(Oc3ccc(C(F)(F)F)cn3)c2)CC1", "cell viability": 56.7}, {"smiles": "O=C(/C=C/c1cccnc1)NCCCCC1CCN(C(=O)c2ccccc2)CC1", "cell viability": 12}, {"smiles": "O=C(O)c1cccnc1", "cell viability": 95}, {"smiles": "COc1c(O)cc(O)cc1O", "cell viability": 98.8}, {"smiles": "O=C(O)CC[C@H]1CC[C@@](c2cc(F)ccc2F)(S(=O)(=O)c2ccc(Cl)cc2)CC1", "cell viability": 71}, {"smiles": "Cc1cccc2c3c(ccc12)C1=C(C(=O)C3=O)[C@@H](C)CO1", "cell viability": 98.4}, {"smiles": "CN(C)CC[C@H](CSc1ccccc1)Nc1ccc(S(=O)(=O)NC(=O)c2ccc(N3CCN(Cc4ccccc4-c4ccc(Cl)cc4)CC3)cc2)cc1[N+](=O)[O-]", "cell viability": 32.3}, {"smiles": "CC1(C)CCC(c2ccc(Cl)cc2)=C(CN2CCN(c3ccc(C(=O)NS(=O)(=O)c4ccc(N[C@H](CCN5CCOCC5)CSc5ccccc5)c(S(=O)(=O)C(F)(F)F)c4)cc3)CC2)C1", "note": "[ABT-263 (Navitoclax)]", "cell viability": 6.23}, {"smiles": "NC1(C(=O)O)CCC1", "cell viability": 102}, {"smiles": "OC[C@H]1O[C@@](CO)(O[C@H]2O[C@H](CO)[C@@H](O)[C@H](O)[C@H]2O)[C@@H](O[C@H]2O[C@H](CO)[C@@H](O)[C@H](O)[C@H]2O)[C@@H]1O", "cell viability": 103}, {"smiles": "CC(C)=CCc1c(O)cc2occ(-c3ccc4c(c3)OCO4)c(=O)c2c1O", "cell viability": 100}, {"smiles": "C[C@@H]1CC[C@H]2[C@](C)(CO)[C@@H](O)CC[C@]2(C)[C@@]12CC[C@@](CO)(CCO)O2", "cell viability": 89.3}, {"smiles": "C[C@@H]1O[C@@H](O[C@H]2[C@H](Oc3cc(O)c4c(=O)cc(-c5ccc(O)cc5)oc4c3)O[C@H](CO)[C@@H](O)[C@@H]2O)[C@H](O)[C@H](O)[C@H]1O", "cell viability": 110}, {"smiles": "Sc1nc2ccccc2s1", "cell viability": 115}, {"smiles": "C=CC(C)(O)CCC1C(=C)CC(O)C2C(C)(C)CCCC12C", "note": "(configuration not stated)", "cell viability": 105}, {"smiles": "CC[C@]1(O)C[C@@H]2CN(CCc3c([nH]c4ccccc34)[C@@](C(=O)OC)(c3cc4c(cc3OC)N(C)[C@H]3[C@@](O)(C(=O)OC)[C@H](OC(C)=O)[C@]5(CC)C=CCN6CC[C@]43[C@@H]65)C2)C1", "note": "[Vinblastine]", "cell viability": 8.43}, {"smiles": "CC[C@]1(O)C[C@@H]2CN(CCc3c([nH]c4ccccc34)[C@@](C(=O)OC)(c3cc4c(cc3OC)N(C)[C@H]3[C@@](O)(C(=O)OC)[C@H](OC(C)=O)[C@]5(CC)C=CCN6CC[C@]43[C@@H]65)C2)C1", "cell viability": 7.14}]}]}
